Screens as filed in PubChem BioAssay.
CYP2C9 inhib: blockers of cytochrome P450 2C9 activity – biochemical, luminescence, ADME assay, primary screen; CYP2C9 Supersomes, luciferin-H conversion; inhibition, % at 5 µM; actives 20% (n = 96,000); AID 777, 2007;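 active = blocking of liver enzyme CYP2C9 beyond about 50% at 5 µM, limit read from the data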
Target sequence (P11712 whole entry, looked up): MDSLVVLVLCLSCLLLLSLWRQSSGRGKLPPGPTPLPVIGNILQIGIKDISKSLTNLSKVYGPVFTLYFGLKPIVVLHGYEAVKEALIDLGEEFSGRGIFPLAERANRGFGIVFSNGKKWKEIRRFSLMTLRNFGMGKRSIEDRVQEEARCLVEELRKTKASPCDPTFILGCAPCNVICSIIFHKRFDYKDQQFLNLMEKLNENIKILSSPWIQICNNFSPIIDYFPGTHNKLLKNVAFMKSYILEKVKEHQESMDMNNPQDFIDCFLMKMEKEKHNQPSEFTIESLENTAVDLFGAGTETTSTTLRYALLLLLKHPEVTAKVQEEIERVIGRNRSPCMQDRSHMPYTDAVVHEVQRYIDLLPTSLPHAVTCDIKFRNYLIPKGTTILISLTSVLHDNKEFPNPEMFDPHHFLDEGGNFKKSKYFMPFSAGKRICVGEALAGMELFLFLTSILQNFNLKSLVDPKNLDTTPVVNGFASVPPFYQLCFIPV
Cav3 T inh: Cav3.2 calcium influx blockers – cell-based, Fluo-4 calcium fluorescence, FDSS, MLSMR library, primary screen; Voltage-dependent T-type calcium channel subunit alpha-1H (Homo sapiens), O95180; Cav3.2-expressing cells; hits give low values; B-score at 10 µM; actives 4% (n = 100,000); AID 449739, 2010;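 active = single-dose well whose peak fluorescence ratio is a statistical outlier from its plate by either plate-standardised score or position-corrected B-score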
CYP2C9 act: human CYP2C9 activators, primary screen, biochemical, luminescence; Cytochrome P450 2C9 (Homo sapiens), P11712; recombinant CYP2C9, luciferin-H conversion; hits give high values; factor 1 = untreated enzyme, 0 = blocked; activation factor at 5 µM; actives 1.4% (n = 96,000); AID 1024, 2008;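 active = activation factor of 2 or more for CYP2C9 at a 5 µM dose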
PTK2B oligo ant: antagonists of Pyk2 self-association, primary screen, Q293 cells, FERM NanoBiT luminescence, HTS; hits give low values; z-score (the deposit names both 25 µM and 10 µM); actives 0.83% (n = 99,000); AID 1347419, 2020;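 active = Z-score of -3 or lower, scaled per plate to the spread of control and sample wells; inactive = z-score above -3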;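 also: negative z-score means lost luminescence so less FERM oligomerization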
CYP2C19 inhib: blockers of cytochrome P450 2C19 activity – biochemical, luminescence, ADME assay, primary screen | P33261 | CYP2C19 Supersomes, luciferin-H EGE luminescence, 30 min | inhibition, % at 5 µM | actives 21% (n = 96,000);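 active = CYP2C19 inhibition above a set limit at 5 µM in the primary screen, cut at about 50% in these data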
CYP2C19 activ: human CYP2C19 activators, primary screen, biochemical, luminescence; recombinant CYP2C19, luciferin-H EGE luminescence; hits give high values; 0 = fully inhibited enzyme, 1 = untreated enzyme; activation factor at 5 µM; 96,000 tested, under 10 active;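 active = activation factor of at least 2 at 5 µM in the primary screen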
A number is an active result; - = inactive; . = no result shown. Sampled rows, rich in hits. Any-hit rate of the full collection: about 27%.

SMILES | CYP2C9 inhib | Cav3 T inh | CYP2C9 act | PTK2B oligo ant | CYP2C19 inhib | CYP2C19 activ
O=C(/C=C/c1ccc(Cl)cc1Cl)c1nc2ccccc2[nH]1 | - | - | - | - | - | -
O=C(NC1(C(F)(F)F)NC(=O)N(c2ccc(F)cc2)C1=O)c1ccncc1 (stereo not drawn) | . | . | . | - | . | .
O=C(Cn1[nH]c(=O)c2ccccc2c1=O)N1CC=C(c2ccccc2)CC1 | 67 | - | - | - | 81 | -
CCSc1nnc(NC(=O)CSc2nc3c(c(=O)n2CC)SC(C)C3)s1 (stereo not drawn) | - | . | - | - | - | -
COc1ccc(N2CCN(C(=O)COc3ccc4ccccc4c3)CC2)cc1 | - | - | - | - | - | -
O=C(Oc1ccc(N2C(=O)CCC2=O)cc1)c1ccccc1 | . | - | . | - | . | .
Cc1ccc(S(=O)(=O)C(C#N)c2nc3ccccc3nc2N2CC(C)OC(C)C2)cc1C (stereo not drawn) | - | -4.2 | - | - | - | -
O=C(c1cccnc1)N1CCN(C(=O)c2ccccc2F)CC1 | 65 | - | - | - | 51 | -
COc1ccc(NC(=O)Cn2nc(C(F)(F)F)c3c2CCCC3)c(OC)c1 | - | - | - | - | 75 | -
Cc1nc(NC(=O)COC(=O)CCS(=O)(=O)c2ccccc2Cl)c(Cl)cc1Cl | - | - | - | - | - | -
NC(=O)CC[C@@H]1NC(=O)[C@@H]2CCCN2C(=O)c2cc([N+](=O)[O-])cc(I)c2NCCCC[C@@H](C(=O)NC(CC(=O)O)C(N)=O)NC1=O (stereo partly drawn) | . | - | . | . | . | .
COc1cc(S(=O)(=O)Nc2ncccc2C)c(OC)cc1Cl | - | - | - | - | 91 | -
CCOc1ccccc1NC(=O)c1ccccc1-c1nc(-c2ccccc2OC)no1 | 63.0 | -4.72 | - | - | - | -
Cc1nn2c(-n3ccnc3)c3c(nc2c1-c1ccccc1)CCC3 | 63 | - | - | - | 96 | -
COc1ccc(/C=N/NC(=O)c2cc(-c3ccc(C)cc3C)nc3ccccc23)cc1COC(C)=O | 74 | . | - | - | - | -
COc1ccc(/C=N/NC(=O)c2ccccc2Cl)cc1CSc1nc2ccccc2s1 | 82 | - | - | - | 51 | -
CCOC(=O)CN1C(=O)N[C@@H](c2ccccc2)C(C(=O)OC)=C1C | . | - | . | . | . | .
O=C(NC(NC1CCS(=O)(=O)C1)C(=O)c1cccs1)c1ccccc1 (stereo not drawn) | 69.4 | - | - | . | 99.1 | -
Cn1ncc(N=Cc2ccccc2)c1C(=O)Nc1cccc(Cl)c1 | 55.7 | - | - | - | - | -
CN(C)CCN1C(=O)C(=O)/C(=C(/O)c2ccc(OCc3ccccc3)cc2)C1c1ccncc1 (stereo not drawn) | - | - | - | - | - | -
Cn1c(=O)[nH]c(=O)c2c1nc(N1CCNCC1)n2CCOc1ccccc1 | . | - | . | - | . | .
O=C1C2C3C=CC(C3)C2C(=O)N1CNc1ccc(O)cc1 (stereo not drawn) | - | - | - | . | - | -
CCCOC(=O)C1=C(C)NC2=C(C(=O)CC(C)(C)C2)C1c1ccc(N(C)C)cc1 (stereo not drawn) | 80 | - | - | - | 85 | -
COc1ccc2cc(CCNC(=O)c3ccc4c(c3)OCO4)c(=O)[nH]c2c1 | 82 | . | - | . | - | -
CCOc1ccccc1N1CCN(C(=O)c2cc(C)oc2C)CC1 | - | - | - | - | 68.0 | -
SMILES | CYP2C9 inhib | Cav3 T inh | CYP2C9 act | PTK2B oligo ant | CYP2C19 inhib | CYP2C19 activ
Cc1nn(CC(=O)NC(C)c2ccccc2)c(=O)c2ccccc12 (stereo not drawn) | - | - | - | - | - | -
COc1cccc(NC(=O)N(CCCN2CCOCC2)C(C)c2cc3cccc(OC)c3o2)c1 (stereo not drawn) | 67 | - | - | - | 66 | -
Cc1cc(C)cc(Nc2cc(C)nc3nc(C)nn23)c1 | - | - | - | . | - | -
O=C(c1cc2ccccc2oc1=O)N1CCN(C(=O)C2CCCO2)CC1 (stereo not drawn) | - | - | - | - | - | -
CC(C)CCn1c(Cl)nc2c1c(=O)n(C)c(=O)n2C | - | - | - | - | 55 | -
CC(C)Cn1c(-c2ccccc2F)n[nH]c1=S | - | - | - | - | 81 | -
CC(C)NC(=O)c1c2c(nc3ccccc13)CCCC2 | . | - | . | - | . | .
Cc1ccc(C(=C2C3C=CC2C2C(=O)NC(=O)C32)c2ccc(C)cc2)cc1 (stereo not drawn) | - | - | - | - | - | -
COCCCn1c(SCC(=O)Nc2nc3ccccc3s2)nnc1-c1ccoc1C | . | - | . | - | . | .
Cc1cccc(N(C(=O)c2ccc(CN3CCOCC3)o2)C(C(=O)NC(C)(C)C)c2ccc(F)cc2)c1 (stereo not drawn) | . | - | . | - | . | .
CCCCn1c(N2CCC(Cc3ccccc3)CC2)nc2c1c(=O)[nH]c(=O)n2C | - | . | - | - | 65.6 | -
Cn1c(C(=O)N2CCN(c3ncccn3)CC2)cc2c(=O)n(C)c3ccccc3c21 | 93 | - | - | . | - | -
O=C1c2oc3ccccc3c(=O)c2C(c2cccc(O)c2)N1CCCN1CCOCC1 (stereo not drawn) | - | - | - | . | - | -
Cc1cccc(CN2CCN(c3ccccn3)CC2)c1 | . | - | . | - | . | .
Cn1cnnc1SCC(=O)c1cc2ccccc2oc1=O | - | - | - | - | - | -
CC(C)COP(=O)(c1ccc(N(C)C)cc1)C(O)c1ccncc1 (stereo not drawn) | 58.2 | - | - | - | 72.3 | -
Cn1c(SCC(=O)NCCNC(=O)CSc2nnc(C(F)(F)F)n2C)nnc1C(F)(F)F | - | - | - | - | - | -
CCOC(=O)C1C(=O)C=C(/C=C/c2ccccc2)CC1c1ccc(Cl)cc1 (stereo not drawn) | - | - | - | - | - | -
COc1ccc(N(CC(=O)NC(C)C)S(=O)(=O)c2ccc(NC(C)=O)cc2)cc1 | 93 | - | - | - | 88 | -
CCOc1ccc2[nH]c(=O)c(CN(Cc3ccccc3)C(=O)N3CCCC3)cc2c1 | - | - | - | - | - | -
COc1cc(C(=O)N2CCN(C/C=C/c3ccccc3)CC2)cc(OC)c1OC | . | - | . | - | . | .
COc1cc(CN2CCN(c3ccccc3F)CC2)cc(OC)c1O | - | - | - | - | 80.1 | -
O=S(=O)(c1ccccc1)N1N=C(c2cccs2)CC1c1ccc(Br)cc1 (stereo not drawn) | 52.1 | - | - | - | - | -
CCOC(=O)c1c(NC(C)=O)sc2c1CCC(C=O)=C2Sc1ccccc1 | - | - | - | -3.5 | - | -
O=C(c1ccccc1[N+](=O)[O-])N1CCC(Cc2ccccc2)CC1 | 60 | - | - | - | 66 | -
Cc1nc2sc(C(c3ccco3)N3CCC(Cc4ccccc4)CC3)c(O)n2n1 (stereo not drawn) | . | - | . | . | . | .
Clc1ccc(Oc2nnnn2-c2ccccc2)cc1 | - | - | - | - | 73 | -
CC1CCc2nc(NC(=O)CN3CCN(c4ccc(F)cc4)CC3)sc2C1 (stereo not drawn) | - | -5 | - | - | - | -
